Test [1] can be described thus: inhibitors of TNFa-induced NFkB p65 translocation, primary screen, imaging, HUVEC, MLSMR starter and 10KST1 sets (AID 438;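 active = inhibition above 20% together with a positive visual image hit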;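 note: compound added about 3h40 before a 20 min TNFalpha stimulation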;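 for inhibition: signal is the nuclear over cytoplasmic p65 intensity ratio per well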). The following applies: HUVEC TNFa-induced p65 nuclear translocation; cell count: measured here: nuclei count (cytotoxicity indicator), at 2.08 µM; inhibition: at 2 µM, stronger effect = higher value, 0% TNFa-plus-vehicle, 100% no-TNFa wells.
The nature of test [2]: reduction of polyQ htt aggregates in cells – imaging, exon1htt(103Q)mCFP cells, high-content imaging, primary screen (AID 483;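 active = visual image review flags a hit and inhibition of aggregation exceeds 20%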;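 note: compound exposure lasted 3 days before fixation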;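 for nuclei count: percent of the per-plate median nuclei count of sample wells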). The settings on record: exon1htt(103Q)mCFP cell line, aggregate imaging, at 2 µM; inhibition of aggregation: stronger effect = higher value; nuclei count: measured here: cell count, toxicity.
Test [3] in a line: endothelial E-selectin expression blockers – imaging, HUVEC, immunofluorescence, MLSMR starter and 10KST1 sets, primary screen (AID 487;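 active = visually confirmed hit in the image check and inhibition above 20%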;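 for inhibition: signal is fraction of cell area covered by stained E-selectin grains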;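 for nuclei count: 100% = median nuclei count of all wells on the same plate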). The settings on record: HUVEC TNFalpha-induced E-selectin immunofluorescence imaging, at 2 µM; inhibition: stronger effect = higher value; nuclei count: measured here: cell number, toxicity.
Test [4] concerns the target Voltage-gated potassium channel subunit beta-2 (Rattus norvegicus) (UniProt P62483). Put plainly: inhibitors of rat Kvbeta2 reductase activity – biochemical, NADPH fluorescence, primary screen (AID 622;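 active = fluorescence slope higher than the sample average by over 3 SD, cut at about -0.22 in these data, passing the limit was not always enough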;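 note: slope of raw intensity against log time taken from 70 to 1610 s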). The settings on record: recombinant KvBeta, 4-cyanobenzaldehyde reduction, at 10 µM, stronger effect = higher value.
Test [5] has the same target. Put plainly: enhancers of rat Kvbeta2 NADPH turnover – biochemical, NADPH fluorescence, primary screen (AID 623;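 active = NADPH fluorescence slope more negative than the mean of all samples by about 3 SD, 99.7% confidence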;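 note: fluorescence intensity change per second fitted from 20 to 320 s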). The settings on record: Recombinant KvBeta, NADPH fluorescence decrease slope, 10 min; at 10 µM; stronger effect = lower value.
In test [6] the target is Alpha-2C adrenergic receptor (Homo sapiens) (UniProt P18825). Put plainly: compounds altering alpha2C-coupled GIRK flux – cell-based, HEK293 alpha2C/GIRK1/2, thallium flux, primary screen (AID 624;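 active = fluorescence slope after compound addition differing from the mean of all screened samples at 99.7% confidence, in either direction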;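 note: slope of fluorescence ratio to pre-addition baseline per second over 15 to 24 s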). The settings on record: thallium flux BTC fluorescence, at 10 µM, actives lie on both sides.
Sequence of Alpha-2C adrenergic receptor (Homo sapiens) (P18825 whole entry, looked up): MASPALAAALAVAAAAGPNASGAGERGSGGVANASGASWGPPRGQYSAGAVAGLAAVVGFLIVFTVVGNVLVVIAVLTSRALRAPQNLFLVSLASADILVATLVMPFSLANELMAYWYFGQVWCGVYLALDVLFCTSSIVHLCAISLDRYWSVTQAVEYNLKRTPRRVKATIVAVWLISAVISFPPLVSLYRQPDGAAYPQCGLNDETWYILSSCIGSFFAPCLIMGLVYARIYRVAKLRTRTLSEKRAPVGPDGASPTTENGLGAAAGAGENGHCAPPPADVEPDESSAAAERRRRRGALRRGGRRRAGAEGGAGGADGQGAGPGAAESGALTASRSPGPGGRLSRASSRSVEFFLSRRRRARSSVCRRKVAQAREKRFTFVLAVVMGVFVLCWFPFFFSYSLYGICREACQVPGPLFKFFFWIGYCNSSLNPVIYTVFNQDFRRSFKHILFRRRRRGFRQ
Test [7] can be described thus: blockers of RIG-like receptor reporter activation – cell-based, Sendai virus stimulus, luciferase, 10K MLSCN set, TLR/RLR signaling modifier project, primary screen (AID 602276;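 active = inhibition at or above 50% at 10 µM; inactive = inhibition below 50%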;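 note: firefly luciferase from ISG56 promoter only with Renilla not read in this screen; 0% = Sendai virus plus DMSO and 100% = medium plus DMSO without virus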). The following applies: HEK293 RL24 IRF3 luciferase reporter, at 10 µM, stronger effect = higher value.
Test [8] in a line: TLR3 IRF3 reporter activation blockers – cell-based, poly I:C stimulus, luciferase, 10K MLSCN set, primary screen (AID 602277). The settings on record: HEK293-TLR3 RL24 IRF3 luciferase reporter, at 10 µM, stronger effect = higher value. For orientation: In a reporter assay the amount or activity of a reporter protein is the signal.

Experimental findings from PubChem BioAssay are described below.

Molecules are shown by their SMILES. The source made the active and inactive calls.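 Rule for the calls, unless noted: active = inhibition of the reporter signal at or above 50%; inactive = inhibition below 50%.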

Sequence of Voltage-gated potassium channel subunit beta-2 (Rattus norvegicus) (P62483 whole entry, looked up): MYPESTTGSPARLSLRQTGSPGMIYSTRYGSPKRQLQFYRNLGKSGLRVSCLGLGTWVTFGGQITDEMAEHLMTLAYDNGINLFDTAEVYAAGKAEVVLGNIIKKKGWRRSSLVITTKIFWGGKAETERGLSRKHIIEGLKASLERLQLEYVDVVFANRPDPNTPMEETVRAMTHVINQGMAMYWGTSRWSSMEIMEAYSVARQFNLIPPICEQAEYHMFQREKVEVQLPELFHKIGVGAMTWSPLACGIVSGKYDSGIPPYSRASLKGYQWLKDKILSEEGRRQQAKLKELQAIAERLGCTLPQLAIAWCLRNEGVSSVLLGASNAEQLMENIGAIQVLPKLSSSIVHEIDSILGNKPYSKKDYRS

As for `O=C(C(c1ccccc1)c1ccccc1)N1CCN(Cc2ccccn2)CC1`, the cell count in test [1] was 357. For the same compound, the inhibition (in general, the drop in the measured response relative to a control, in per cent) in test [1] is -7.5% (inactive); in test [3], -11.4% (inactive); in test [7] it was 5.9% (inactive); in test [8], 18.2% (inactive). The inhibition of aggregation in test [2] is 3.4% (inactive). Besides, the nuclei count in test [2] turned out to be 98.4%; in test [3], 107%. For the same compound, the fluorescence slope in test [4] is -0.369 (inactive). Moreover, the NADPH fluorescence slope in test [5] was -1.3e-05 (inactive). In addition, the slope in test [6] is 0.00484 (inactive).
In the case of `CC(C)c1nccn1S(=O)(=O)c1cc(Cl)ccc1Cl`, in test [1], the cell count stood at 582. In addition, the inhibition is -11.9% (inactive) in test [1], 20.8% (inactive) in test [3], 8.92% (inactive) in test [7] and 31% (inactive) in test [8]. Further, the inhibition of aggregation in test [2] is 6.2% (inactive). Moreover, the nuclei count in test [2] came out at 110%; in test [3], 122%. The fluorescence slope in test [4] was -0.422 (inactive). For the same compound, the NADPH fluorescence slope in test [5] was -4.2e-05 (inactive). In test [6], the slope was 0.0045 (inactive).
`Oc1cccc(C=NCc2ccccc2)c1O`: the cell count in test [1] is 332. The inhibition in test [1] was -2.5% (inactive); in test [3], -100% (inactive); in test [7], 10.5% (inactive); in test [8], 41.8% (inactive). Further, the inhibition of aggregation in test [2] is 15.5% (inactive). For the same compound, the nuclei count worked out at 102% in test [2] and 130% in test [3]. In addition, the fluorescence slope in test [4] was -0.46 (inactive). The NADPH fluorescence slope in test [5] was -4e-05 (inactive). The slope in test [6] was 0.00215 (inactive).
For the compound `Cc1cc(C)c2c(n1)nn1c(N3CCN(c4cccc(Cl)c4)CC3)cc(C)nc21`, the cell count in test [1] was determined as 458. For the same compound, the inhibition in test [1] was -7.1% (inactive); in test [3], -60.1% (inactive); in test [7], 9.81% (inactive); in test [8], 21.4% (inactive). Moreover, the inhibition of aggregation in test [2] was 3.7% (inactive). Also, the nuclei count came out at 97.9% in test [2] and 130% in test [3]. Also, in test [4], the fluorescence slope was -0.303 (inactive). For the same compound, the NADPH fluorescence slope in test [5] was 1.1e-05 (inactive). For the same compound, the slope in test [6] is 0.00567 (inactive).
`COc1cc2c(C)nc(C)c(C#N)c2cc1OC`: the cell count in test [1] was 709. Also, the inhibition is -23.3% (inactive) in test [1], -12.4% (inactive) in test [3], 2.98% (inactive) in test [7] and 2.54% (inactive) in test [8]. The inhibition of aggregation in test [2] was -17.8% (inactive). For the same compound, the figures for the nuclei count in test [2] and in test [3] were 85.6% and 124%, respectively. Besides, the fluorescence slope in test [4] was -0.481 (inactive). The NADPH fluorescence slope in test [5] was -4.4e-05 (inactive). The slope in test [6] is 0.00598 (inactive).
On to `Cc1ccc(C2C(C(=O)c3sc(C)nc3C)=C(O)C(=O)N2CCN(C)C)o1` (centres undefined), for which the cell count in test [1] was 387. In addition, the inhibition was -7.6% (inactive) in test [1], -161% (inactive) in test [3], 7.21% (inactive) in test [7] and 6.57% (inactive) in test [8]. Further, the inhibition of aggregation in test [2] was -12.7% (inactive). Further, the nuclei count is 107% in test [2] and 127% in test [3]. In addition, in test [4], the fluorescence slope is -0.351 (inactive). The NADPH fluorescence slope in test [5] is -4.5e-05 (inactive). Also, the slope in test [6] was 0.00504 (inactive).
As to `CCOC(=O)C1CCN(c2cc(C)nc3cc(-c4cccc(F)c4)nn23)CC1`, the cell count in test [1] worked out at 675. Further, the inhibition in test [1] is -4.7% (inactive); in test [3], -82.8% (inactive); in test [7] it was -8.57% (inactive); in test [8] it was -12.2% (inactive). Also, the inhibition of aggregation in test [2] is 12% (inactive). Also, the nuclei count was 97.8% in test [2] and 99.1% in test [3]. Further, the fluorescence slope in test [4] was -0.35 (inactive). Besides, the NADPH fluorescence slope in test [5] was -1.5e-05 (inactive). Further, the slope in test [6] is 0.00523 (inactive).
Regarding `C=CCN(CC=C)C(=O)c1ccncc1`, the cell count in test [1] turned out to be 267. Also, the inhibition in test [1] was -14% (inactive); in test [3], -86.3% (inactive); in test [7], 4.76% (inactive); in test [8], 5.55% (inactive). Moreover, the inhibition of aggregation in test [2] was 4.9% (inactive). Moreover, the figures for the nuclei count in test [2] and in test [3] were 53.2% and 110%, respectively. For the same compound, in test [4], the fluorescence slope was -0.501 (inactive). Moreover, in test [5], the NADPH fluorescence slope is 1.1e-05 (inactive). Besides, the slope in test [6] was 0.00479 (inactive).
As for `c1ccc2c(c1)CNc1ccccc1C2`, in test [1], the cell count is 526. Besides, the inhibition in test [1] is -11.2% (inactive); in test [3], -30% (inactive); in test [7], 7.99% (inactive); in test [8] it was 10.2% (inactive). In test [2], the inhibition of aggregation was 30.2% (inactive). Besides, the results for the nuclei count in test [2] and in test [3] were 83.2% and 86.7%, respectively. Besides, in test [4], the fluorescence slope is -0.517 (inactive). Moreover, the NADPH fluorescence slope in test [5] is 2.1e-06 (inactive). Moreover, the slope in test [6] was 0.00468 (inactive).
Take `C=CCSc1nc(N)c(C(=O)Nc2ccccc2C)cc1C(N)=O`: the cell count in test [1] was 775. The inhibition in test [1] was 1.4% (inactive); in test [3] it was -142% (inactive); in test [7], -4.85% (inactive); in test [8] it was 24.2% (inactive). In test [2], the inhibition of aggregation was 15.6% (inactive). In addition, the nuclei count in test [2] is 96.4%; in test [3] it was 124%. The fluorescence slope in test [4] is -0.46 (inactive). Further, the NADPH fluorescence slope in test [5] was 1.4e-05 (inactive). Besides, the slope in test [6] was 0.00326 (inactive).
Regarding `O=C(Nc1ccon1)c1csc2c1CCCC2`, the cell count in test [1] came to 332. In addition, the inhibition in test [1] is 1.2% (inactive); in test [3] it was -52.8% (inactive); in test [7], -0.246% (inactive); in test [8] it was 11.9% (inactive). Also, in test [2], the inhibition of aggregation is -60% (inactive). Further, the nuclei count in test [2] was determined as 104%; in test [3] it was 107%. Moreover, in test [4], the fluorescence slope was -0.396 (inactive). In test [5], the NADPH fluorescence slope is -5.9e-05 (inactive). Besides, in test [6], the slope was 0.00515 (inactive).
As for `CCN1CCN(c2ncc(C(=O)N3CCN(c4ccccc4OC)CC3)c3ccccc23)CC1`, in test [1], the cell count is 315. The inhibition was -2.5% (inactive) in test [1], 13.2% (inactive) in test [3], 0.246% (inactive) in test [7] and 31.7% (inactive) in test [8]. In addition, the inhibition of aggregation in test [2] was 0.9% (inactive). Also, the nuclei count is 97.8% in test [2] and 96.4% in test [3]. In addition, the fluorescence slope in test [4] is -0.466 (inactive). Further, the NADPH fluorescence slope in test [5] was -4.4e-05 (inactive). For the same compound, the slope in test [6] was 0.00623 (inactive).
`O=C1CCc2cc(S(=O)(=O)N3CCC(C(=O)NCc4ccccn4)CC3)ccc2N1`: the cell count in test [1] was 599. Also, the inhibition is 0% (inactive) in test [1], -26.3% (inactive) in test [3], 13.9% (inactive) in test [7] and 14.7% (inactive) in test [8]. Moreover, the inhibition of aggregation in test [2] was 32.3% (inactive). The nuclei count came out at 115% in test [2] and 110% in test [3]. In addition, the fluorescence slope in test [4] was -0.578 (inactive). Moreover, the NADPH fluorescence slope in test [5] was 1.3e-05 (inactive). Also, the slope in test [6] is 0.00666 (inactive).
Consider `COc1cccc(NC(=O)N2CCN(c3cccc(C)c3C)CC2)c1`, for which the cell count in test [1] came out at 647. The inhibition was -5.2% (inactive) in test [1], -139% (inactive) in test [3], -24.5% (inactive) in test [7] and -55.2% (inactive) in test [8]. For the same compound, the inhibition of aggregation in test [2] is -12.7% (inactive). The nuclei count was found to be 75.8% in test [2] and 93.3% in test [3]. In test [4], the fluorescence slope is -0.455 (inactive). Moreover, in test [5], the NADPH fluorescence slope was -4.9e-05 (inactive). In addition, the slope in test [6] was 0.00389 (inactive).
